Reference: PubChem BioAssay (NCATS)
Inconclusive results are not listed. The source made the active and inactive calls. Unless noted, calls come from the whole dose curve; as a rule, active = well fitted curve in the direction sought with a large enough effect; inconclusive = small, poorly fitted or top-dose-only effect, or another doubt; inactive = no such curve, though single readings can be large; an effect the other way counts as inactive or inconclusive.

What was measured:
C33A = assay: Primary qHTS to identify gynecologic anti-cancer compounds using libraries of approved drugs and bioactive compounds (AID 1345084); settings: Gynecologic cancer cell panel viability, ATPlite luminescence, 48 h; series mostly up to 57.5 µM; note: % is set by controls: 0 for no effect and ±100 for the full control effect; nearly all actives have a fitted effect of over 55% in size
In short: (§1)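 Five-point cytotoxicity, 48 h drug exposure at 37 C, 5% CO2, on cells seeded 16 h beforehand. ATP content read by ATPlite luminescence.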

CAOV3 = assay: as above; settings: Gynecologic cancer cell panel viability, ATPlite luminescence, 48 h; series mostly up to 57.5 µM
In short: as §1

CASKI = assay: as above; settings: Gynecologic cancer cell panel viability, ATPlite luminescence, 48 h; series mostly up to 57.5 µM
In short: as §1

Es-2 = assay: as above; settings: Gynecologic cancer cell panel viability, ATPlite luminescence, 48 h; series mostly up to 57.5 µM
In short: as §1

HeLa = assay: as above; settings: Gynecologic cancer cell panel viability, ATPlite luminescence, 48 h; series mostly up to 57.5 µM
In short: as §1

Hek293T = assay: as above; settings: Gynecologic cancer cell panel viability, ATPlite luminescence, 48 h, control line for the selectivity index; series mostly up to 57.5 µM
In short: as §1

JEG-3 = assay: as above; settings: Gynecologic cancer cell panel viability, ATPlite luminescence, 48 h; series mostly up to 57.5 µM
In short: as §1

OV90 = assay: as above; settings: Gynecologic cancer cell panel viability, ATPlite luminescence, 48 h; series mostly up to 57.5 µM
In short: as §1

PA-1 = assay: as above; settings: Gynecologic cancer cell panel viability, ATPlite luminescence, 48 h; series mostly up to 57.5 µM
In short: as §1

SKOV3 = assay: as above; settings: Gynecologic cancer cell panel viability, ATPlite luminescence, 48 h; series mostly up to 57.5 µM
In short: as §1

Tov-21-G = assay: as above; settings: Gynecologic cancer cell panel viability, ATPlite luminescence, 48 h; series mostly up to 57.5 µM
In short: as §1

Tov112D = assay: as above; settings: Gynecologic cancer cell panel viability, ATPlite luminescence, 48 h; series mostly up to 57.5 µM
In short: as §1

[1] = Drug repurposing screens with cells derived from glioblastoma tumor samples (AID 1345199); settings: GBM patient neurospheres viability, ATP luminescence, 48 h; note: % is set by controls: 0 for no effect and ±100 for the full control effect; nearly all actives have a fitted effect of over 40% in size
In short: (§2)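 Four patient lines of CD133+ GBM neurospheres were screened at several concentrations; hits were retested in those lines plus three slower-growing GBM lines, using 48-hour treatment and ATP-based viability.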

astro = assay: as above; settings: viability, ATP luminescence, 48 h; series mostly up to 45.9 µM
In short: as §2

[2] = biological target: Nuclear receptor subfamily 1 group I member 2 (Rattus norvegicus) (UniProt Q9R1A7); assay: qHTS assay for small molecule activators of the rat pregnane X receptor (rPXR) signaling pathway (AID 651751; call rule not given here; note: 0% is about no effect); settings: rPXR reporter cells, luciferase (One-Glo), 24 h
[3] = qHTS assay for small molecule activators of the human pregnane X receptor (PXR) signaling pathway (AID 720659; call rule not given here; note: 0% is about no effect)
[4] = at 45.9 µM (top of the series), tumour line B
[5] = at 45.9 µM (top of the series), tumour line D
[6] = at 46.1 µM (top of the series), tumour line C
[7] = at 46 µM (top of the series), tumour line A

Sequence of Nuclear receptor subfamily 1 group I member 2 (Rattus norvegicus) (Q9R1A7 whole entry, looked up): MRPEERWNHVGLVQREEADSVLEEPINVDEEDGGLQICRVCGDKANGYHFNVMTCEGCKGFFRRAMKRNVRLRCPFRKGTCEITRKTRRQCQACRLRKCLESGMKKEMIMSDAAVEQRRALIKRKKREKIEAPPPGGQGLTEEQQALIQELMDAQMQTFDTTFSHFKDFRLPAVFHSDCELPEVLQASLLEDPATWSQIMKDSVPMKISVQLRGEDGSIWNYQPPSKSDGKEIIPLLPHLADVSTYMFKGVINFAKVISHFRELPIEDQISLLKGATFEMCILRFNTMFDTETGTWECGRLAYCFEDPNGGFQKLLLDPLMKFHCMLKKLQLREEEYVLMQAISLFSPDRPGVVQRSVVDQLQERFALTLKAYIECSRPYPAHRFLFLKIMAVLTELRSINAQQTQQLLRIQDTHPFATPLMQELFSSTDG

O=C(O)c1cccnc1
inactive: Potency (C33A) | Potency (CAOV3) | Potency (CASKI) | Potency (Es-2) | Potency (HeLa) | Potency (Hek293T) | Potency (JEG-3) | Potency (OV90) | Potency (PA-1) | Potency (SKOV3) | Potency (Tov-21-G) | Potency (Tov112D) | activity, negative = cell killing [1, 4] -10% | activity, negative = cell killing [1, 5] -8.9% | activity, negative = cell killing [1, 6] -28.3% | Potency (astro)

NNC(=O)c1ccncc1
inactive: Potency (C33A) | Potency (CAOV3) | Potency (CASKI) | Potency (Es-2) | Potency (HeLa) | Potency (Hek293T) | Potency (JEG-3) | Potency (OV90) | Potency (PA-1) | Potency (SKOV3) | Potency (Tov-21-G) | Potency (Tov112D) | activity, negative = cell killing [1, 4] -4.35% | activity, negative = cell killing [1, 5] -4.61% | activity, negative = cell killing [1, 6] -1.87% | Potency (astro) | max response [2] 6.47% | outcome [3]

CCn1cc(C(=O)O)c(=O)c2cc(F)c(N3CCN(C)CC3)cc21
inactive: Potency (C33A) | Potency (CAOV3) | Potency (CASKI) | Potency (Es-2) | Potency (HeLa) | Potency (Hek293T) | Potency (JEG-3) | Potency (OV90) | Potency (PA-1) | Potency (SKOV3) | Potency (Tov-21-G) | Potency (Tov112D) | activity, negative = cell killing [1, 4] -12.6% | activity, negative = cell killing [1, 5] -0.981% | activity, negative = cell killing [1, 6] -19.8% | Potency (astro)

N[C@@H](C(=O)N[C@@H]1C(=O)N2C(C(=O)O)=C(Cl)CS[C@H]12)c1ccccc1
inactive: activity change, negative = cytotoxicity (C33A) 7.76% [at 11.6 µM] | activity change, negative = cytotoxicity (CAOV3) 16.8% [at 11.6 µM] | activity change, negative = cytotoxicity (CASKI) 2.82% [at 11.6 µM] | activity change, negative = cytotoxicity (Es-2) 3.68% [at 11.6 µM] | activity change, negative = cytotoxicity (HeLa) 2.57% [at 11.6 µM] | activity change, negative = cytotoxicity (Hek293T) 4.98% [at 11.6 µM] | activity change, negative = cytotoxicity (JEG-3) 1.47% [at 11.6 µM] | activity change, negative = cytotoxicity (OV90) 0.914% [at 11.6 µM] | activity change, negative = cytotoxicity (PA-1) 14.4% [at 11.6 µM] | activity change, negative = cytotoxicity (SKOV3) 12.2% [at 11.6 µM] | activity change, negative = cytotoxicity (Tov-21-G) 0.747% [at 11.6 µM] | activity change, negative = cytotoxicity (Tov112D) 2.46% [at 11.6 µM] | activity, negative = cell killing [1, 4] -8.97% | activity, negative = cell killing [1, 5] 11.2% | activity, negative = cell killing [1, 6] 7.75% | Potency (astro)

O=NN(CCCl)C(=O)NC1CCCCC1
inactive: Potency (C33A) | Potency (CAOV3) | Potency (CASKI) | Potency (Es-2) | Potency (HeLa) | Potency (Hek293T) | Potency (JEG-3) | Potency (OV90) | Potency (PA-1) | Potency (SKOV3) | Potency (Tov-21-G) | Potency (Tov112D) | activity, negative = cell killing [1, 4] -2.15% | activity, negative = cell killing [1, 5] -13.5% | activity, negative = cell killing [1, 6] -16.6% | Potency (astro)

Nc1nc(N)nc(-c2cc(Cl)ccc2Cl)n1
inactive: Potency (C33A) | Potency (CAOV3) | Potency (CASKI) | Potency (Es-2) | Potency (HeLa) | Potency (Hek293T) | Potency (JEG-3) | Potency (OV90) | Potency (PA-1) | Potency (SKOV3) | Potency (Tov-21-G) | Potency (Tov112D) | activity, negative = cell killing [1, 4] 1.99% | activity, negative = cell killing [1, 5] 7.54% | activity, negative = cell killing [1, 6] 13.1% | Potency (astro)

CN(C)CCc1c[nH]c2ccc(C[C@H]3COC(=O)N3)cc12
inactive: Potency (C33A) | Potency (CAOV3) | Potency (CASKI) | Potency (Es-2) | Potency (HeLa) | Potency (Hek293T) | Potency (JEG-3) | Potency (OV90) | Potency (PA-1) | Potency (SKOV3) | Potency (Tov-21-G) | Potency (Tov112D) | activity, negative = cell killing [1, 4] -19.9% | activity, negative = cell killing [1, 5] -11% | activity, negative = cell killing [1, 6] 4.56% | Potency (astro)

OC(Cn1cncn1)(Cn1cncn1)c1ccc(F)cc1F
inactive: Potency (C33A) | Potency (CAOV3) | Potency (CASKI) | Potency (Es-2) | Potency (HeLa) | Potency (Hek293T) | Potency (JEG-3) | Potency (OV90) | Potency (PA-1) | Potency (SKOV3) | Potency (Tov-21-G) | Potency (Tov112D) | activity, negative = cell killing [1, 4] -6.67% | activity, negative = cell killing [1, 5] -19.6% | activity, negative = cell killing [1, 7] -17.5% | activity, negative = cell killing [1, 6] -6.89% | max response [2] 4.95%

NS(=O)(=O)c1cc2c(cc1Cl)NC(C(Cl)Cl)NS2(=O)=O (stereo unspecified)
inactive: Potency (C33A) | Potency (CAOV3) | Potency (CASKI) | Potency (Es-2) | Potency (HeLa) | Potency (Hek293T) | Potency (JEG-3) | Potency (OV90) | Potency (PA-1) | Potency (SKOV3) | Potency (Tov-21-G) | Potency (Tov112D) | activity, negative = cell killing ([1]; at 20 µM (top of the series), tumour line C) 6.84% | activity, negative = cell killing ([1]; at 21.2 µM (top of the series), tumour line B) -4.6% | activity, negative = cell killing ([1]; at 21.2 µM (top of the series), tumour line D) -11.1% | activity, negative = cell killing ([1]; at 21.3 µM (top of the series), tumour line A) -6.45% | Potency (astro)

O=C(O)CCn1c2c(c3ccccc31)C[C@H](NS(=O)(=O)c1ccc(F)cc1)CC2
inactive: Potency (C33A) | Potency (CAOV3) | Potency (CASKI) | Potency (Es-2) | Potency (HeLa) | Potency (Hek293T) | Potency (JEG-3) | Potency (OV90) | Potency (PA-1) | Potency (SKOV3) | Potency (Tov-21-G) | Potency (Tov112D) | activity, negative = cell killing [1, 4] -3.62% | activity, negative = cell killing [1, 5] -7.83% | activity, negative = cell killing [1, 7] -16.4% | activity, negative = cell killing [1, 6] -18.1% | Potency (astro)

Cc1ncc([N+](=O)[O-])n1CCO
inactive: Potency (C33A) | Potency (CAOV3) | Potency (CASKI) | Potency (Es-2) | Potency (HeLa) | Potency (Hek293T) | Potency (JEG-3) | Potency (OV90) | Potency (PA-1) | Potency (SKOV3) | Potency (Tov-21-G) | Potency (Tov112D) | activity, negative = cell killing [1, 4] -7.77% | activity, negative = cell killing [1, 5] 10.9% | activity, negative = cell killing [1, 7] -19.2% | activity, negative = cell killing [1, 6] 12.6% | Potency (astro) | max response [2] 6.53% | outcome [3]

CNS(=O)(=O)CCc1ccc2[nH]cc(C3CCN(C)CC3)c2c1
inactive: Potency (C33A) | Potency (CAOV3) | Potency (CASKI) | Potency (Es-2) | Potency (HeLa) | Potency (Hek293T) | Potency (JEG-3) | Potency (OV90) | Potency (PA-1) | Potency (SKOV3) | Potency (Tov-21-G) | Potency (Tov112D) | activity, negative = cell killing [1, 4] -8.38% | activity, negative = cell killing [1, 5] 2.37% | activity, negative = cell killing [1, 6] 9.59% | Potency (astro)

CNNCc1ccc(C(=O)NC(C)C)cc1
inactive: Potency (C33A) | Potency (CAOV3) | Potency (CASKI) | Potency (Es-2) | Potency (HeLa) | Potency (Hek293T) | Potency (JEG-3) | Potency (OV90) | Potency (PA-1) | Potency (SKOV3) | Potency (Tov-21-G) | Potency (Tov112D) | activity, negative = cell killing [1, 4] -4.85% | activity, negative = cell killing [1, 5] -17.7% | activity, negative = cell killing [1, 6] -14.6% | Potency (astro)
